The list is not random: actives were taken first. Their share in the collection is about 1%.
iPSC survival up – hiPSC single-cell survival enhancement; 360,000 compounds, 0.044% hits; survival enhancement, % at 20 µM; ATPlite luminescence; 100% = ROCK inhibitor wells, 0% = DMSO; in the data active = survival enhancement above about 18%;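 note: cells exposed to compounds for 16 hours before the ATP read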
Fh CTSL1 inh – cathepsin L1 inhibition, PFM18AAP counter-screen; recombinant F. hepatica cathepsin L1, Z-Leu-Arg-MCA fluorescence; inhibition, % at 5.96 µM; 300,000 compounds, 0.49% hits; AID 1906;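 active = inhibition above the mean of all tested compounds plus 3 SD, set per screening campaign, cut at about 17% in these data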;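 note: 0% = plate median of test compound wells and 100% = 1 µM Z-Phe-Ala-diazomethylketone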
Yeast superoxide – caloric restriction mimetics inhibiting age-related superoxide in yeast. S. cerevisiae aged cells, superoxide DHE fluorescence; hits give low values. AID 2690. 330,000 compounds, 0.18% hits. superoxide response (% of plate mean), % at 10 µM;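 active = superoxide response under a set limit, about three screen SD below normal, cut at about 65% in these data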;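 note: yeast aged for seven days with compound at 30 °C before DHE staining; 100% = average MFI of all compound-treated wells on the plate with controls excluded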
V-ATPase pH – regulators of yeast V-ATPase proton transport; S. cerevisiae, pHLuorin cytosolic pH fluorescence; response, % at 10 µM; 350,000 compounds, 0.37% hits; AID 504577; in the data active = response mostly above about 7.3%, no sharp cut-off; inactive = mostly below about 5.4%; note: actives read high
* = called active by the depositor; / = no result given.

SMILES	iPSC survival up	Fh CTSL1 inh	Yeast superoxide	V-ATPase pH
CC(=O)c1cccc(NC(=O)Nc2ccc3c(c2)OCO3)c1	0	/	94	0
CCOC(=O)C1CCCCN1C(=O)CCc1nnc(-c2ccc3c(c2)OCO3)o1 (stereo not given)	0	-1	103	-2
CC(=O)NC1=C(NC2CCS(=O)(=O)C2)C(=O)c2ccccc2C1=O (stereo not given)	0	1	188	6
COC(=O)c1ccccc1N1C(=O)C2C(C1=O)C1C=CC2C12CC2 (stereo not given)	-2	-2	57*	/
O=C(NCc1ccco1)/C(=C/c1ccco1)NC(=O)c1ccco1	-2	19*	129	3
Cc1ccc(S(=O)(=O)CNC(=O)c2ccccc2)cc1	2	36*	102	-2
CC(=O)Nc1ccc2nc3ccccc3nc2c1	0	-1	52*	-1
CCCc1cc(NC(=O)CCl)n(-c2ccccc2)n1	-2	79*	104	3
CCOC(=O)/C=C/C(=O)NNC(=O)c1ccccc1Cl	4	46*	96	-1
CCOc1ccc(NC(=S)Nc2ccc3nsnc3c2)cc1	0	110*	105	1
O=C(O)c1ccccc1C(=O)NCC(O)COCC1CC=CCC1 (stereo not given)	28*	-3	92	3
CCC(C)C(NC(=O)C1CCC(C)CC1)C(=O)Nc1cc(OC)ccc1OC (stereo not given)	-3	1	90	2
COc1ccc(CN(CCC#N)C(=S)NC(=O)c2ccccc2)cc1	-2	-4	96	5
Cc1ccnc(N/C=C(/NC(=O)c2ccccc2)C(=O)N/N=C\c2ccc(F)cc2)n1	1	20*	88	-6
NC(=O)CSc1nnc(-c2ccccc2)c(-c2ccccc2)n1	0	0	94	2
CCOC(=O)C1(N(CC)CC)Sc2cc(C)ccc2NC1=O (stereo not given)	-3	5	104	0
CCn1cc(S(=O)(=O)CC(=O)Nc2ccc(OC)cc2)c2ccccc21	4	-1	116	16*
O=C(Cc1ccc(-n2c(=O)[nH]c3ccccc3c2=O)cc1)N1CCN(c2ccccc2)CC1	-2	4	107	2
O=C(COc1ccccc1)NC1=NCCS1	-3	-3	102	1
COCCNC(=O)C(c1ccc(O)cc1)N(Cc1cccs1)C(=O)CCC(=O)Nc1ccccn1 (stereo not given)	0	1	94	2
N#C/C(N=Nc1ccccc1O)=N\Nc1ccccc1O	-3	34*	87	-2
COc1ccc(C2(C)CC(=O)NC2=O)cc1 (stereo not given)	0	-5	90	1
O=C(O)c1cc(N/C(=N\S(=O)(=O)c2ccc(F)cc2)c2ccccc2)ccc1O	0	/	/	3
O=C(c1ccc2nc[nH]c2c1)N1CCN(c2cccc(Cl)c2)CC1	2	/	97	0
CCOc1ccc(NS(=O)(=O)c2ccc(C(=O)NCCN3CCOCC3)cc2)cc1	0	1	86	-6
SMILES	iPSC survival up	Fh CTSL1 inh	Yeast superoxide	V-ATPase pH
CCN(C(=O)COc1ccccc1)c1nnc(-c2cccnc2)s1	-1	-12	83	26*
Cc1csc(CN(C)C(=O)C2CCC(=O)N(CCN(C)C)C2)n1 (stereo not given)	0	19*	110	3
O=C(NNC(=O)c1ccc(Cn2cccn2)o1)NC12CC3CC(CC(C3)C1)C2	0	/	91	-1
COc1cc2c(cc1NC(=O)COC(=O)CNC(=O)c1ccccc1)oc1ccccc12	0	24*	111	-2
Cc1ccccc1CS(=O)(=O)c1nnc([C@H](CC(C)C)NC(=O)OC(C)(C)C)o1	-1	82*	110	0
O=C(Nc1ccc2oc(-c3ccncc3)nc2c1)c1ccc([N+](=O)[O-])o1	-1	23*	93	0
CN(C)S(=O)(=O)c1cccc(NC(=S)NCCCn2ccnc2)c1	0	17*	101	-2
COc1ccc(C(=O)C(OC(=O)CNC(=O)c2ccco2)c2ccccc2)cc1 (stereo not given)	3	33*	92	-1
O=C1[C@H]2[C@@H](c3ccc(F)cc3)N3C(=O)N(c4ccc(Br)cc4)C(=O)[C@@]3(Cc3ccc(Cl)cc3)[C@H]2C(=O)N1C1CCCCC1	1	0	95	12*
Cc1ccc(-c2c(C#N)c(N)n3c(nc4ccccc43)c2C#N)cc1	0	3	92	2
Cc1ccc[n+](CC(=O)Nc2ccc([N+](=O)[O-])cc2)c1	-1	31*	102	2
COc1ccc(C2C3=C(CC(C)(C)CC3=O)N(CC(=O)O)C3=C2C(=O)CC(C)(C)C3)cc1OC	-1	20*	99	-1
O=C(CCN1C(=O)c2cccc3cccc(c23)C1=O)NCc1ccco1	2	0	123	0
CN(C)c1ccc(S(=O)(=O)NCC(=O)N2CCN(c3ccccc3)CC2)cc1[N+](=O)[O-]	0	3	99	1
O=C(c1ccco1)[C@@H]1[C@@H]2C(=O)N(c3ccccc3)C(=O)[C@@H]2C2c3ccccc3C=CN21 (stereo not given in full)	0	28*	98	4
COC(=O)[C@]12CCCCC=C1N(Cc1ccco1)C(=O)[C@H](CC(=O)NCc1cccc(C(F)(F)F)c1)C2	-1	/	/	/
CN(C1=C(NC(=O)c2ccccc2)C(=O)c2ccccc2C1=O)C1CCS(=O)(=O)C1 (stereo not given)	-1	22*	173	7
CCN1C(=O)[C@H]2[C@@H](c3ccc(OC)cc3)N3C(=O)CN(CCOC)C(=O)[C@@]3(C)[C@H]2C1=O	1	0	97	-1
O=C(O)/C=C/C(=O)c1c(-c2ccccc2)[nH]c2ccccc12	0	58*	93	8
Cc1onc(-c2ccccc2)c1C(=O)NCc1ccc(Cl)cc1	0	/	85	-2
O=C(CN1CCN(c2ccccn2)CC1)Nc1ccc2ccccc2c1	1	-3	95	-2
COc1ccccc1N1CCN(CC(=O)Nc2cc(F)ccc2C)CC1	0	2	105	-1
CC(C)(C)N=C1NN=C(c2ccc(Cl)cc2)CS1	-1	21*	123	3
O=C(CCc1ccccc1)Nc1nc2nc(-c3ccccc3)cc(=O)n2[nH]1	-4	1	91	-6
COc1ccccc1NC(=O)COC(=O)c1ccc([N+](=O)[O-])s1	-1	22*	95	2
SMILES	iPSC survival up	Fh CTSL1 inh	Yeast superoxide	V-ATPase pH
CCCCOC(=O)c1ccc(NC(=O)COC(=O)c2ccc3ncsc3c2)cc1	0	/	128	-1
CN(CC(=O)Nc1ccccc1C(F)(F)F)C(=O)CCc1nc2ccccc2c(=O)[nH]1	0	-1	93	1
CCOC(=O)Nc1ccc2c(c1)N(C(=O)CCN(CC)CC)c1ccccc1S2=O (stereo not given)	-1	17*	86	4
O=C(NC1CCCCC1)C1CCN(S(=O)(=O)c2cccc3nonc23)CC1	0	3	93	-5
[O-][N+]1=c2ccc(Nc3ccccc3)cc2=NC12CCCCC2	-3	20*	116	3
Cc1ccc(N(C(=O)CCl)C(C(=O)NC2CCCCC2)c2cccnc2)cc1C (stereo not given)	/	18*	97	/
C#CCOCCOCCOCCNc1nc(N2CCN(C(=O)[C@H]([C@@H](C)CC)n3cc([C@@H](N)Cc4ccc(O)cc4)nn3)CC2)nc(N2CCN(C(=O)[C@H](CCCCN)n3cc([C@@H](N)CC(C)C)nn3)CC2)n1	/	28*	106	/
